# Laboratory results reported in PubChem BioAssay AID686979 (National Center for Advancing Translational Sciences (NCATS), 2013).
# In all, about 420,000 compounds went through this assay and about 50,000 (12%) were called active. Inconclusive results (about 26%) are left out. Only a selection was taken, and actives are over-represented in it overall. Values without a mark were called inactive. The call rests on the fitted dose curve; in most records, active means well fitted inhibition curve with a large enough effect; inconclusive means small, poorly fitted or top-dose-only effect; inactive means flat fitted curve, though single readings scatter.
# Test: qHTS for Inhibitors of human tyrosyl-DNA phosphodiesterase 1 (TDP1): qHTS in cells in presence of CPT; further: nearly all actives have a fitted effect of over 55% in size
# Settings: chicken DT40 Tdp1-/-;hTDP1 cells + 20 nM CPT, ATP luminescence, 48 h; series mostly up to 46.2 µM; activity change, negative = growth inhibition: at the top concentration
# Method in brief: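 Chicken DT40 Tdp1-/- cells stably complemented with human TDP1 were seeded at 400 cells/well in medium containing 20 nM camptothecin, exposed to pin-transferred compounds, and grown at 37 °C for at least 48 hr. Viability was read as ATP luminescence.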
# On the % scale 0 is the no-effect control and ±100 the full control effect; potency means the concentration at half of the fitted maximal effect.
SMILES,"activity change, negative = growth inhibition",Potency
CCOc1ccc(S(=O)(=O)N2CCC(C(=O)NCc3ccccn3)CC2)cc1Cl,1.14%,
N#CC1=C(N)Oc2[nH]c(=S)[nH]c(=O)c2C12C(=O)Nc1ccccc12 (stereo unspecified),-39.3%,
O=C(c1cccnc1NCc1ccccc1)N1CCOCC1,-0.352%,
COc1ccc(CN2C3CCCC2CC(NC(=O)c2cccc(F)c2)C3)cc1 (stereo unspecified),-14.7%,
CC(C)CCN(C(=O)c1csnn1)C(C(=O)NC1CCCC1)c1ccccc1 (stereo unspecified),-9.08%,
CC1=C(c2ccc(F)cc2)S(=O)(=O)N=C1N1CCC(C(=O)NCCc2ccccc2C)CC1,-2.27%,
O=C(CC(NC(=O)c1ccccc1)c1ccccc1)Nc1ccc(F)c(F)c1 (stereo unspecified),-26.2%,
CN(Cc1ccccc1)C(=O)CCc1ccccc1,-7.13%,
CCOC(=O)c1sc(C)c2c1NC(C)(c1cccc3ccccc13)NC2=O (stereo unspecified),,25.9 µM (active)
NS(=O)(=O)c1ccc(CCNC(=O)CCCCCn2c(=O)[nH]c3ccccc3c2=O)cc1,-16.3%,
CC(C)(C)CC(=O)Nc1nnc(SCC(=O)NCc2cccs2)s1,-18.8%,
Nc1ccccc1SC(C[N+](=O)[O-])c1ccccc1 (stereo unspecified),,4.11 µM (active)
O=C(OCC(=O)N1CCN(C(=O)c2ccco2)CC1)c1cccc(O)c1,10.2%,
NCCCNC(=S)NCCCN(Cc1ccc(Cl)cc1)c1ccc(Br)cn1,,15.8 µM (active)
Cc1cccc(NC(=O)c2cc(S(=O)(=O)N3CCC4(CC3)OCCO4)ccc2F)c1,3.62%,
COc1ccc(NC(=O)c2ccc3oc(=O)c(S(=O)(=O)c4ccc(F)cc4)cc3c2)c(OC)c1,0.795%,
Cc1cc(C)cc(NC(=O)CCN2C(=O)c3ccccc3C2=O)c1,-4.76%,
CCOc1ccc(C(O)Cn2c(=N)n(CCN3CCCCC3)c3ccccc32)cc1 (stereo unspecified),,20.6 µM (active)
CC12CCCCC1=CC(=O)CC2 (stereo unspecified),7.55%,
O=C(c1cn(-c2ccccc2)nc1-c1cc2ccccc2oc1=O)N1CCOCC1,7.05%,
Cc1cc(C)c(S(=O)(=O)c2cc(F)ccc2C)c(=O)[nH]1,2.26%,
CC1=C(C(=O)OCc2ccccc2)C(c2ccc(C(F)(F)F)cc2)NC(=O)N1CCCCCC(=O)O (stereo unspecified),-2.79%,
COc1cc(C)ccc1OCCSc1nc2ccc(NC(=O)c3ccc(C)cc3)cc2s1,-27.4%,
O=[N+]([O-])c1ccccc1OCCCCN1CCCCC1,-1.52%,
CCOC(=O)C1(C)CCCN(C(=O)c2ccc(N(C)C)cc2)C1 (stereo unspecified),-27.8%,
CC(C)(C)NC(=O)NC(=O)CN1CCC(Cc2ccccc2)CC1,-23.6%,

SMILES,"activity change, negative = growth inhibition",Potency
COCC(=O)N=Nc1c(O)[nH]c2ccccc12,-21.3%,
Cc1c(NC(=O)CCCOc2ccccc2)cccc1[N+](=O)[O-],-6%,
CCCCc1ccc(S(=O)(=O)NC(=O)C2(C)CCN2C(=O)c2ccccc2)cc1 (stereo unspecified),-29.2%,
CC(=O)N1CCN(Cc2cc(=O)oc3cc(C)ccc23)CC1,0.374%,
Cc1cc(C)cc(OCC(=O)Nc2ccc(S(=O)(=O)Nc3ccccn3)cc2)c1,-11.1%,
CCN1C(=NCCc2cccnc2)N[C@@H](c2ccccc2)[C@H](C(=O)OC)[C@H]1C,-27.5%,
CC1(C(=O)NS(=O)(=O)c2cccc(OC(F)F)c2)CCN1C(=O)C1CC1 (stereo unspecified),2.49%,
CSc1ccccc1NC(=O)CN(C)CC(=O)Nc1cccc(Br)c1,-15.4%,
NC(=O)N1CCCC1C(=O)Nc1ccc(Cl)c(Cl)c1 (stereo unspecified),-26.9%,
C=C1C(=O)OC2C1CCC(C)=CCCC1(C)OC21 (stereo unspecified),,1.64 µM (active)
CCCN1C(=O)C(O)(CC(=O)c2ccc(CC)cc2)c2cc(Br)ccc21 (stereo unspecified),,7.31 µM (active)
COc1ccnc(Oc2ccccc2)c1-c1ncn[nH]1,1.93%,
CN(C)C(=O)CCc1ccc2c3c([nH]c2c1)[C@]1(CCc2ccccc2)[C@@H](C(=O)N2CCCCC2)C[C@H](CC(=O)NCCC2=CCCCC2)C(=O)N1CC3,,8.2 µM (active)
COc1ccc(Cl)cc1NC(=O)c1oc(C)nc1C,,inactive
O=C(c1ncn2c1c(=O)[nH]c1ccccc12)N1CCc2ccccc2C1,-1.67%,
C/C(=N/NC(=O)CCc1ccccc1)c1ccco1,-1.78%,
CN(c1ccccc1)S(=O)(=O)c1ccc(C(=O)N2CCN(c3ccccc3Cl)CC2)cc1,,23.1 µM (active)
COc1cc(C(=O)NCC(c2ccc(Cl)cc2)N2CCOCC2)cc(OC)c1OC (stereo unspecified),,16.4 µM (active)
COCc1c(C(=O)N/N=C(\C)c2ccncc2)nnn1-c1nonc1N,5.2%,
COc1cc(NC(=O)C2CC(c3ccccc3O)=NO2)c(OC)cc1Cl (stereo unspecified),22.2%,
CSc1ccccc1NC(=O)CCS(=O)(=O)c1nc(-c2cccs2)cc(C(F)(F)F)n1,,10.3 µM (active)
COc1ccc2oc(=O)c(C(=O)O)cc2c1,-20.4%,
COc1ccc(CN2C(=O)C(CC(=O)NCc3cccc4ccccc34)CC(C(=O)N3CCOCC3)=C2C)cc1 (stereo unspecified),-12.7%,
Nc1ncc(-c2cc3ccccc3oc2=O)s1,-16.5%,
COc1ccccc1CNC(=O)c1cc(-c2cc(F)ccc2OC)n[nH]1,-10.3%,
